# Reference: PubChem BioAssay (NCATS)
# Records with an inconclusive call do not appear. Where a call stands in place of a potency, no number is given. Active and inactive are the calls of the source. Unless noted, calls come from the whole dose curve; as a rule, active = well fitted curve in the direction sought with a large enough effect; inconclusive = small, poorly fitted or top-dose-only effect, or another doubt; inactive = no such curve, though single readings can be large; an effect the other way counts as inactive or inconclusive.
# How the values were obtained:
# [1] = qHTS to identify inhibitors of the type 1 interferon - major histocompatibility complex class I in skeletal muscle: primary screen against the NCATS Mechanism Interrogation Plate v5.0 (MIPE) Libary (AID 1347411); note: nearly all actives have a fitted effect of over 65% in size; note: potency is the fitted concentration of half-maximal effect
# How it was run: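 IFN-beta-driven (4 ng/ml) HLA-B-HiBit expression in CRISPR-tagged C25cl48 myoblasts; compounds 11-pt, 1:3, max 46 uM, 24 hr exposure; lytic NanoLuc complementation luminescence.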
# [2] = target: Calcium and integrin-binding protein 1 (Homo sapiens) (UniProt Q99828); experiment: Primary qHTS for Identification of Calcium Integrin Binding Protein 1 (CIB1) Competitor (AID 1508620);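 note: GST tagged CIB1 binding a fluorescein labelled alphaIIb integrin peptide tracer; top concentration of the series differs between compounds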
# Calcium and integrin-binding protein 1 (Homo sapiens), sequence (Q99828 whole entry, looked up): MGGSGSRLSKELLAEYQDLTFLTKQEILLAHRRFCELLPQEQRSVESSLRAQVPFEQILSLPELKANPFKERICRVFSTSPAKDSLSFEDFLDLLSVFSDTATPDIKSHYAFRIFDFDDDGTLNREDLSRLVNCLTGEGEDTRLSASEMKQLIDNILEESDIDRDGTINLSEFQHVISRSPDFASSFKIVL
# How it was run: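 Fluorescence polarization competition: GST-tagged CIB1 (1 uM final) preincubated with compound 15 min at room temperature, then FITC-labelled alphaIIb peptide (100 nM final) added. After 15 min at room temperature, polarization read at Ex 480/Em 540.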
# [3] = Primary qHTS for small molecule stabilizers of the endoplasmic reticulum resident proteome: Secreted ER Calcium Modulated Protein (SERCaMP) assay (AID 1508630)
# How it was run: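 The SH-SY5Y reporter protocol was run at 3 concentrations up to 38.3 uM (primary) or 11 concentrations (follow-up): 16 h compound, 100 nM thapsigargin for 4 h, then extracellular luciferase luminescence.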
# [4] = Primary qHTS for inhibitors of nuclear receptor binding SET domain protein 2 (NSD2) in an isogenic RCH-ACV NSD2 p.E1099K mutant (9B) (AID 1645876); note: nearly all actives have a fitted effect of over 70% in size; note: potency is the fitted concentration of half-maximal effect
# [5] = Primary qHTS for inhibitors of nuclear receptor binding SET domain protein 2 (NSD2) in an RCH-ACV wild type WT cells (2C) (AID 1645877); note: nearly all actives have a fitted effect of over 70% in size; note: potency is the fitted concentration of half-maximal effect
# [6] = target: Cytochrome P450 2D6 (Homo sapiens) (UniProt P10635); experiment: Cytochrome P450 family 2 subfamily D member 6 (CYP2D6) small molecule antagonists: luciferase biochemical (cell-free) qHTS assay (AID 1645840; active = well fitted curve in the direction sought with a large enough effect in the repeat runs; an effect the other way counts as inactive or inconclusive; note: nearly all actives have a fitted effect of over 55% in size; note: potency is the fitted concentration of half-maximal effect)
# Cytochrome P450 2D6 (Homo sapiens), sequence (P10635 whole entry, looked up): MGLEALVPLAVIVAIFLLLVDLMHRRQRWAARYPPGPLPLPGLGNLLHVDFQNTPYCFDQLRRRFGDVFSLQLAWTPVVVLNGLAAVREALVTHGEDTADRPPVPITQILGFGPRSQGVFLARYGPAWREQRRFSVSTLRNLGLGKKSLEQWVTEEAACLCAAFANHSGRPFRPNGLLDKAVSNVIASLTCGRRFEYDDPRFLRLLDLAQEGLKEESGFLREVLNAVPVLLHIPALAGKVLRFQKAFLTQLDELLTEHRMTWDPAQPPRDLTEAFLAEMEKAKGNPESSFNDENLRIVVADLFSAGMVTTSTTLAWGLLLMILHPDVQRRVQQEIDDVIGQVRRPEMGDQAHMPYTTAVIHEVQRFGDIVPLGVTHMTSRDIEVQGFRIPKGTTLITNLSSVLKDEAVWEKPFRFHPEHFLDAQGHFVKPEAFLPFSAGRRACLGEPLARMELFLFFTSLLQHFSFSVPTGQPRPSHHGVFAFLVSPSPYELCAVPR
# How it was run: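 P450-Glo CYP2D6 system: proluciferin substrate converted by enzyme to luciferin, read by luminescence proportional to activity. Enzyme-substrate mix with compound 10 min at room temperature, then NADPH regeneration 1 h before detection reagent.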
# [7] = target: Cytochrome P450 2C9 (Homo sapiens) (UniProt P11712); experiment: Cytochrome P450 family 2 subfamily C member 9 (CYP2C9) small molecule antagonists: luciferase biochemical (cell-free) qHTS assay (AID 1645842; active = well fitted curve in the direction sought with a large enough effect in the repeat runs; an effect the other way counts as inactive or inconclusive; note: nearly all actives have a fitted effect of over 55% in size; note: potency is the fitted concentration of half-maximal effect)
# Cytochrome P450 2C9 (Homo sapiens), sequence (P11712 whole entry, looked up): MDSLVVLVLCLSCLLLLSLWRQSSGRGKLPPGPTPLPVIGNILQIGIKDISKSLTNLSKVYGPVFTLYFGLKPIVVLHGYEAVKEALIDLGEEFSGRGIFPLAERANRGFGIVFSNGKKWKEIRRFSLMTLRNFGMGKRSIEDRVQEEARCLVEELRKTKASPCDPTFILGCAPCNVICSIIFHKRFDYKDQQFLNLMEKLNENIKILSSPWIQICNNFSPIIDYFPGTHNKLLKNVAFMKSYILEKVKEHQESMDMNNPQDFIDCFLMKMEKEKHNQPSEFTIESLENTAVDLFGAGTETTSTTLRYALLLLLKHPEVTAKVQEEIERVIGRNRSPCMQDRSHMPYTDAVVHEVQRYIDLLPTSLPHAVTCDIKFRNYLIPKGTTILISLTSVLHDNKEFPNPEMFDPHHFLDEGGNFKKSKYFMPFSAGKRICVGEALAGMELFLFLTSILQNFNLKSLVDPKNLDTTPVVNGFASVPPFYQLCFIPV
# How it was run: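 P450-Glo CYP2C9 system: proluciferin substrate with enzyme in mix containing 0.4% BSA, 10 min at room temperature, then NADPH regeneration solution added and incubated 1 h at 37C. Detection reagent stopped reaction; luminescence read after 20 min as RLU.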
# [8] = target: Calcium and integrin-binding protein 1 (Homo sapiens) (UniProt Q99828); experiment: Confirmatory qHTS for Identification of Calcium Integrin Binding Protein 1 (CIB1) Competitor (AID 1508617); note: potency is the fitted concentration of half-maximal effect; nearly all actives have a fitted effect of over 65% in size
# How it was run: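 Fluorescence polarization competition: CIB1-GST (1 uM final) in 5 mM HEPES pH 7.4, 125 mM NaCl, 5 mM CaCl2, 0.01% Tween20 preincubated 15 min RT with compound (up to 114 uM), then FITC-alphaIIb peptide (100 nM) added, 15 min RT.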
# [9] = target: N-terminal Xaa-Pro-Lys N-methyltransferase 1 (Homo sapiens) (UniProt Q9BV86); experiment: Confirmatory qHTS for Inhibitors of N-terminal methyltransferase 1 (NTMT1): MTaseGlo Assay (AID 1645874); conditions: NTMT1 enzyme, MTase-Glo SAH luminescence; note: potency is the fitted concentration of half-maximal effect; nearly all actives have a fitted effect of over 65% in size
# N-terminal Xaa-Pro-Lys N-methyltransferase 1 (Homo sapiens), sequence (Q9BV86 whole entry, looked up): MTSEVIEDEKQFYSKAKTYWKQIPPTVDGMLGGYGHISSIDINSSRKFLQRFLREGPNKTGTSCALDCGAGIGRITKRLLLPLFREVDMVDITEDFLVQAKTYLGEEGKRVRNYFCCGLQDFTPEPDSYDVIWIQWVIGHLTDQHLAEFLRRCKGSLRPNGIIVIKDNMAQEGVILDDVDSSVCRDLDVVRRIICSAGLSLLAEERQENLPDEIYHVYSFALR
# How it was run: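 SPKRIA peptide at 1 uM was methylated by 125 nM NTMT1 using 100 uM SAM over 30 min at room temperature, following a 15 min compound preincubation. Product SAH was detected luminescently.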
smiles,measurement,setting,value
C=C(C)[C@@H]1CC[C@]2(C(=O)O)CC[C@]3(C)[C@H](CC[C@@H]4[C@@]5(C)CC[C@H](O)C(C)(C)[C@@H]5CC[C@]43C)[C@@H]12,Potency,[1],inactive
same,Potency,[2],inactive
same,outcome,[3],inactive
same,Potency,[4],inactive
same,Potency,[5],inactive
CCCCCCCCCCCCc1ccc(S(=O)(=O)Nc2nncs2)cc1,Potency,[1],inactive
same,outcome,[3],inactive
same,Potency,[4],inactive
CN(C)c1ccc2cc(C(=O)N[C@@H](CCCN=C(N)CCl)C(=O)NCc3ccccc3)ccc2c1,Potency,[1],20.8 µM (active)
same,Potency,[2],inactive
same,Potency,[4],inactive
same,Potency,[5],inactive
Cc1cc(O)c2c(c1)C(=O)c1cccc(O)c1C2=O,Potency,[1],inactive
same,outcome,[3],inactive
same,Potency,[6],inactive
same,Potency,[7],inactive
same,Potency,[4],inactive
same,Potency,[5],inactive
CN(CC(=O)N(Cc1ccc(C2CCCCC2)cc1)c1ccc(C(=O)O)c(O)c1)S(=O)(=O)c1c(F)c(F)c(F)c(F)c1F,Potency,[1],inactive
same,outcome,[3],inactive
CC(Cc1ccc(O)c(O)c1)(NN)C(=O)O (configuration not stated),Potency,[1],inactive
same,Potency,[2],inactive
same,outcome,[3],inactive
same,Potency,[5],29.5 µM (active)
O=C(Nc1cccc(Nc2ncc(Br)c(NCCc3cnc[nH]3)n2)c1)N1CCCC1,Potency,[1],5.87 µM (active)
same,Potency,[2],inactive
same,outcome,[3],inactive
same,Potency,[4],0.934 µM (active)
same,Potency,[5],0.59 µM (active)
COc1cc(C(C)C)c(Oc2cnc(NC(CO)CO)nc2N)cc1I,Potency,[1],inactive
same,outcome,[3],inactive
same,Potency,[6],19 µM (active)
same,Potency,[7],12 µM (active)
same,Potency,[4],inactive
same,Potency,[5],inactive
O=C(Nc1nnc(-c2ccco2)o1)c1cc(-c2ccccc2)nc2ccccc12,Potency,[1],inactive
same,Potency,[2],inactive
same,outcome,[3],inactive
same,Potency,[4],18.6 µM (active)
same,Potency,[5],13.2 µM (active)
C[N+](C)([O-])CCNc1ccc(NCC[N+](C)(C)[O-])c2c1C(=O)c1c(O)ccc(O)c1C2=O,Potency,[1],inactive
same,Potency,[2],inactive
same,outcome,[3],inactive
same,Potency,[4],0.0525 µM (active)
same,Potency,[5],0.0372 µM (active)
CC(C)c1cnn2c(NCc3ccccc3)cc(NCCCCCCN)nc12,Potency,[1],26.2 µM (active)
same,Potency,[2],inactive
same,Potency,[4],20.9 µM (active)
same,Potency,[5],20.9 µM (active)
COc1cc(OC)cc(-c2ccc3ncc4ccc(=O)n(-c5ccc(N6CCNCC6)c(C(F)(F)F)c5)c4c3c2)c1,Potency,[2],inactive
same,outcome,[3],inactive
CC(C)N1[N]C(=C2C=c3cc(O)ccc3=N2)c2c(N)ncnc21,Potency,[2],inactive
same,outcome,[3],inactive
Cc1coc2c1C(=O)C(=O)c1c-2ccc2c(C)cccc12,Potency,[8],39.8 µM (active)
same,Potency,[2],inactive
same,Potency,[6],3.38 µM (active)
same,Potency,[7],9.52 µM (active)
same,Potency,[4],inactive
same,Potency,[5],inactive
C[C@H]1COc2c(N3CCN(C)CC3)c(F)cc3c(=O)c(C(=O)O)cn1c23,Potency,[1],inactive
same,outcome,[3],inactive
same,Potency,[5],inactive
CN1CCCN(C(=O)c2cccc(-c3ccc(C=C4C(=O)Nc5ccc(Cl)cc54)o3)c2)CC1,Potency,[8],35.5 µM (active)
same,outcome,[3],inactive
same,Potency,[9],9.16 µM (active)
same,Potency,[4],0.206 µM (active)
same,Potency,[5],0.184 µM (active)
